TDP1 inh = blocks human tyrosyl-DNA phosphodiesterase 1 | Q9NUW8 | Potency, µM (doses to about 130 µM), without a hit: at the top dose activity change, negative = inhibition, usual class: inhibitors | recombinant TDP1, AlphaScreen DNA substrate cleavage | AID 485290 | 0.28% of 350,000 active; also: nearly all actives have a fitted effect of over 40% in size
Target sequence (Q9NUW8 whole entry, looked up): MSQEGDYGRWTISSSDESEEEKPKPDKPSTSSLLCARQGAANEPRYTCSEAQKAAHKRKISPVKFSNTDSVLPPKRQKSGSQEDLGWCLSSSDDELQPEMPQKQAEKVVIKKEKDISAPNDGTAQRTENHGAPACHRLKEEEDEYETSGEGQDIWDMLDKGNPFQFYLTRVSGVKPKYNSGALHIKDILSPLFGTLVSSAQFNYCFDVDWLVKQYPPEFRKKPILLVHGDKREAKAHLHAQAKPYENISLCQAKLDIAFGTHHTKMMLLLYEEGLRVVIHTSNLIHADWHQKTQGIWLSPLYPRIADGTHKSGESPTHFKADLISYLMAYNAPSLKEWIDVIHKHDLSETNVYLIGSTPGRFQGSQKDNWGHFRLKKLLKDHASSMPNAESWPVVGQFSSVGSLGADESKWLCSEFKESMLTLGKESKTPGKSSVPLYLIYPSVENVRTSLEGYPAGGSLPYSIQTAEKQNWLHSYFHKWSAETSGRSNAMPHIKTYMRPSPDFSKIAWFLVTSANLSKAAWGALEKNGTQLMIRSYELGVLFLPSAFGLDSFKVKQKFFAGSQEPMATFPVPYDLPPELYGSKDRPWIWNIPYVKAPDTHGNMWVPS
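Recombinant E. coli-expressed Tdp1 (1 nM) preincubated with compound 15 min at RT, then 5'-biotin/3'-phosphotyrosine-FITC DNA substrate (15 nM) added for 5 min. AlphaScreen beads (10 ug/ml) added, 10 min RT; tyrosine-FITC cleavage read as signal loss.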
Gal4-VP16 FLuc = Gal4-VP16 reporter inhibition counter-screen | Drosophila S2 Gal4-VP16 UAS-luciferase, luminescence, 20 h | Potency, µM (titrated, usually from 53.6 µM), for inactives: at the highest dose activity, negative = inhibition, most hits filed as inhibitors | 3.5% of 310,000 active | AID 2546;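 also: Gal4-VP16 expression switched on by copper sulfate through the metallothionein promoter; nearly all actives have a fitted effect of over 50% in size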
DT40 TDP1 no CPT = qHTS for Inhibitors of human tyrosyl-DNA phosphodiesterase 1 (TDP1): qHTS in cells in absence of CPT; Potency, µM (top dose mostly 46.2 µM), for the others: at the highest dose activity change, negative = growth inhibition, actives largely listed as inhibitors; DT40 Tdp1-/- hTDP1 cells, no CPT, ATP luminescence, 48 h; 15% of 420,000 active; AID 686978, 2013; also: nearly all actives have a fitted effect of over 55% in size
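DT40 Tdp1-/-;hTDP1 cells, no CPT (DMSO vehicle only), 400 cells/well; compounds pin-transferred; ≥48 hr, 37 °C; CellTiter-Glo 30 min RT dark, luminescence read.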
DT40 TDP1 CPT = growth inhibition of DT40 Tdp1-/-;hTDP1 cells with camptothecin (screen for TDP1 inhibitors). chicken DT40 Tdp1-/-;hTDP1 cells + 20 nM CPT, ATP luminescence, 48 h. Potency, µM (titrated, usually from 46.2 µM), for inactives: at the top dose activity change, negative = growth inhibition, usual class: inhibitors. 12% of 420,000 active. AID 686979; also: nearly all actives have a fitted effect of over 55% in size
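Chicken DT40 Tdp1-/- cells complemented with human TDP1, 400 cells/well, exposed to compounds plus 20 nM camptothecin for at least 48 h at 37 C; viability read as ATP content by CellTiter-Glo luminescence.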
RORgamma inh = inhibitors of mouse ROR gamma transcriptional activity; P51450; Drosophila S2 Gal4-RORgamma UAS-luciferase reporter, 20 h; Potency, µM (top dose mostly 53.6 µM), without a hit: at the highest dose activity change, negative = inhibition, most hits filed as inhibitors; 5.4% of 310,000 active; AID 2551; also: nearly all actives have a fitted effect of over 60% in size
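Stable Schneider cell line, Gal4 DNA-binding domain fused to ROR gamma, UAS-luciferase. Cmpd 1 hr RT → CuSO4 700 uM final → 20 hr RT → luciferase reagent 10 min → luminescence.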
Numbers without * were called inactive; ? = inconclusive; . = not tested or not shown; [ ] = remark or other dose. Hits are enriched below; roughly 19% of the tested compounds scored in any of these assays. Calls follow the shape of the dose curve; as a rule, active = well fitted curve in the direction sought with a large enough effect; inconclusive = small, poorly fitted or top-dose-only effect, or another doubt; inactive = no such curve, though single readings can be large; an effect the other way counts as inactive or inconclusive. % is scaled to controls: 0 for no effect and ±100 for the full control effect; potency is read from the fitted curve at half-maximal effect.

SMILES	TDP1 inh	Gal4-VP16 FLuc	DT40 TDP1 no CPT	DT40 TDP1 CPT	RORgamma inh
CCOC(=O)c1c(SCCN2CCCC2)n(-c2ccccc2)c(=S)n(-c2ccccc2)c1=O	.	.	5.2µM*	4.6µM*	.
CCCC(=O)Nc1cccc(-c2nc3cc(C)c(C)cc3o2)c1C	2%[2.28 µM]	.	-11%	2%	.
COc1ccc(CCNC(=O)c2oc3ccccc3c2C)cc1	-14%	.	?	?	.
CS(=O)(=O)N(CC(=O)N1CCOCC1)Cc1ccc(Cl)cc1	2%	-7%	-8%	5%	-2%
CCCCc1c(C)nc2ccccc2c1SCCC#N	-1%	-4%	?	?	?
COc1ccc(C)c2sc(N(Cc3cccnc3)C(=O)COc3ccccc3)nc12	8%	.	?	?	.
NC(=S)NN=C(c1ccc(F)cc1)C1CC1	.	.	?	21µM*	.
CC(C)(C)c1ccc(CN2CCN(C(c3ccccc3)c3ccc(Cl)cc3)CC2)cc1 (centres undefined)	.	.	24µM*	13µM*	.
O=C1C(NS(=O)(=O)c2cccs2)=C(N2CCN(c3cccc(C(F)(F)F)c3)CC2)C(=O)c2ccccc21	14%	13%	23µM*	16µM*	-1%
NS(=O)(=O)c1ccc(NC(=O)/C=C/c2cn(-c3ccccc3)nc2-c2cccc(Cl)c2)cc1	3%	-7%[10 µM]	29µM*	?	17%
Cc1ccc(NS(=O)(=O)c2cc3c(cc2F)NC(=O)CC3)cc1C	0%	.	.	.	.
CC1(NC(=O)c2ccccc2)CCN(CCc2cccs2)C1=O (centres undefined)	1%	.	-4%	-22%	.
CCOc1ccccc1NC(=O)N1CCCC(c2nc3c(nnn3Cc3ccc(C)cc3)c(=O)[nH]2)C1 (centres undefined)	4%	-16%	?	29µM*	20%
Cc1ccnc(NC(=O)CSc2ccc3c(c2)OCCO3)c1	-13%[0.505 µM]	.	?	-16%	.
Cc1ccc(S(=O)(=O)N2CCN(C(=O)c3ccc(N4CCCCC4)c([N+](=O)[O-])c3)CC2)cc1	5%[56.1 µM]	-2%	-17%	?	?
COc1ccc(-c2csc(N(CC3CCCO3)C(=O)c3ccccc3)n2)cc1 (centres undefined)	-11%	-1%	?	?	8%
CCCCn1nnnc1C1(C)CCC(=O)N1C1CC1 (centres undefined)	.	.	-1%	-9%	.
CCOc1nc(Nc2ccccc2F)nc(OCC)n1	4%	17%	?	-7%	24%
CN(NS(C)(=O)=O)c1ncc(C(F)(F)F)cc1Cl	-1%	?	-22%	-12%	11µM*
Cc1ccc(-c2nnnn2C2C/C(=N\NC(N)=S)C3OCC2O3)cc1 (centres undefined)	5%	?	20%	6%	10µM*
Cc1ccc(/C=N/NC(=O)Cc2ccc(Cl)cc2)c(O)c1	50µM*	0.56µM*	21µM*	16µM*	0.22µM*
CC1CCCCC1NC(=O)/C(C#N)=C/c1ccccc1F (centres undefined)	4%	11µM*	-100%	-104%	11µM*
COc1ccccc1C1=NS(=O)(=O)N(C)C(C(=O)Nc2cc(OC)c(OC)c(OC)c2)=C1	3%	.	?	?	.
CCOC(=O)C1CCN(c2cc(C)nc3c(-c4ccccc4OC)c(C)nn23)CC1	-2%	.	18µM*	18µM*	.
COc1ccccc1CNC(=O)CC(C)c1ccccc1 (centres undefined)	2%	-5%	-9%	-7%	16%
SMILES	TDP1 inh	Gal4-VP16 FLuc	DT40 TDP1 no CPT	DT40 TDP1 CPT	RORgamma inh
CCOc1ccccc1NC(=O)CSc1nnc2[nH]c(=O)cc(C)n12	5%	.	0%	8%	.
CCOc1ccc(C2=NC(c3cccs3)=Nc3ccc(CC)cc3N2)cc1OCC	12%	.	18µM*	?	.
O=C(NCC1CC1)[C@@H]1C[C@H]1[C@@H](NP(=O)(c1ccccc1)c1ccccc1)c1ccccc1	5%	-5%	?	-30%	13%
COc1ccccc1Nc1nnc(SCC(=O)Nc2cc(C)on2)s1	5%	0%	-20%	-1%	-30%
CCOC(=O)CSCc1nc(-c2ccc(Cl)cc2)oc1C	-3%	?	-2%	-16%	10µM*
Cc1ccc(Cn2nnc3c(=O)[nH]c(C4CCCN(C(=O)Nc5ccc(F)cc5F)C4)nc32)cc1 (centres undefined)	1%	-10%	-24%	?	8%
O=C(Cn1cc([N+](=O)[O-])cn1)NCc1ccc(-n2cccn2)cc1	3%	-14%	-26%	5%	7%

Bioassay records (PubChem BioAssay)
